{"source": "PubChem BioAssay (NCI)", "key": {"[1]": {"experiment": "NCI Yeast Anticancer Drug Screen. Data for the rad52 strain (AID 147)", "settings": "S. cerevisiae rad52 mutant growth inhibition, stronger effect = higher value", "in_short": "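Inhibition of yeast growth, referenced to vehicle controls, was the measured output for a strain with defective DNA damage repair.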"}, "[2]": {"experiment": "NCI Yeast Anticancer Drug Screen. Data for the wt1 strain (AID 149)", "settings": "S. cerevisiae wt1 strain (SPY 50644) growth inhibition, stronger effect = higher value", "in_short": "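Each compound is tested on wt1 yeast and the loss of growth versus vehicle gives the inhibition value.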"}, "[3]": {"experiment": "NCI Yeast Anticancer Drug Screen. Data for the rad50EPP+ strain (AID 151)", "settings": "S. cerevisiae rad50 mutant strain, stronger effect = higher value", "in_short": "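Genetically defined yeast (rad50EPP+, DNA damage repair alteration) is grown with compound, and inhibition of growth is expressed relative to vehicle-treated controls.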"}, "[4]": {"experiment": "NCI Yeast Anticancer Drug Screen. Data for the mgt1 strain (AID 153)", "settings": "S. cerevisiae mgt1 mutant growth inhibition, stronger effect = higher value", "in_short": "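In the mgt1 strain, test compounds were added and growth inhibition was determined relative to vehicle-treated controls.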"}, "[5]": {"experiment": "NCI Yeast Anticancer Drug Screen. Data for the mec2-1 strain (AID 157)", "settings": "S. cerevisiae mec2-1 strain, stronger effect = higher value", "in_short": "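Each compound was tested on mec2-1 yeast, a strain altered in DNA damage repair or cell cycle control. Growth inhibition is reported relative to vehicle.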"}, "[6]": {"experiment": "NCI Yeast Anticancer Drug Screen. Data for the rad14 strain (AID 159)", "settings": "S. cerevisiae rad14 strain growth inhibition, stronger effect = higher value", "in_short": "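Inhibition of growth is reported for a repair-deficient yeast mutant following compound treatment, calculated relative to cultures that received vehicle.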"}, "[7]": {"experiment": "NCI Yeast Anticancer Drug Screen. Data for the sgs1 mgt1 strain (AID 161)", "settings": "S. cerevisiae sgs1 mgt1 strain, stronger effect = higher value", "in_short": "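Test agents were incubated with a DNA-repair-mutant yeast strain. Growth was then read and compared against vehicle-treated controls.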"}, "[8]": {"experiment": "NCI Yeast Anticancer Drug Screen. Data for the CLN2oe strain (AID 163)", "settings": "S. cerevisiae CLN2oe strain, stronger effect = higher value", "in_short": "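First, the altered yeast strain was treated with each compound; second, its growth was measured; finally, inhibition was derived by comparison with vehicle controls.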"}, "[9]": {"experiment": "NCI Yeast Anticancer Drug Screen. Data for the cln2 rad14 strain (AID 165)", "settings": "S. cerevisiae cln2 rad14 strain, stronger effect = higher value", "in_short": "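Test compounds were added to cln2 rad14 yeast cultures; inhibition of growth was then determined by comparison with vehicle treatment.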"}, "[10]": {"experiment": "NCI Yeast Anticancer Drug Screen. Data for the bub3 strain (AID 167)", "settings": "S. cerevisiae bub3 mutant strain, stronger effect = higher value", "in_short": "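Mutant yeast screening strain plus compound; vehicle-treated cultures serve as the 0% inhibition reference.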"}, "[11]": {"experiment": "NCI Yeast Anticancer Drug Screen. Data for the wt2 strain (AID 169)", "settings": "S. cerevisiae wt2 strain growth inhibition, stronger effect = higher value", "in_short": "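The panel's yeast strains carry defined changes in DNA repair or cell cycle genes. Each strain is grown with compound, and growth loss is scored relative to vehicle.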"}, "[12]": {"experiment": "NCI Yeast Anticancer Drug Screen. Data for the mlh1 strain (AID 171)", "settings": "S. cerevisiae mlh1 strain growth inhibition, stronger effect = higher value", "in_short": "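Inhibition values reflect reduced yeast growth in the presence of compound, referenced to vehicle controls, using a strain chosen for its alteration in DNA repair or cell cycle control.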"}, "[13]": {"experiment": "NCI Yeast Anticancer Drug Screen. Data for the mlh1 rad18 strain (AID 175)", "settings": "S. cerevisiae mlh1 rad18 strain growth inhibition, stronger effect = higher value", "in_short": "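Inhibition values reflect reduced growth of mutant yeast versus vehicle-treated controls following compound exposure; the mutations affect DNA damage repair.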"}, "[14]": {"settings": "at 5.0 µM (retest, dose inferred, filed as 0.5)"}, "[15]": {"settings": "at 50.0 µM (retest, dose inferred, filed as 5.0)"}}, "note": "This is part of a sample that, as a whole, favours compounds with a hit. Of some 79,000 tested, about 15% had one in any assay. Unmarked numbers belong to inactive results. Activity calls are given as the source filed them. Rule as the data show it: active = growth inhibition above about 70%; inactive = the rest.", "data": [{"smiles": "Brc1ccccc1-c1ncc(-c2ccccc2)o1", "values": [{"measurement": "growth inhibition", "setting": "[1]; at 1.2 µM", "result": -7, "unit": "%"}, {"measurement": "growth inhibition", "setting": "[1]; at 3.7 µM", "result": -3, "unit": "%"}, {"measurement": "growth inhibition", "setting": "[1]; at 11.0 µM", "result": 19, "unit": "%"}, {"measurement": "growth inhibition", "setting": "[1]; at 33.0 µM", "result": 42, "unit": "%"}, {"measurement": "growth inhibition", "setting": "[1]; at 100.0 µM", "result": 55, "unit": "%"}, {"measurement": "growth inhibition", "setting": "[2]; at 1.2 µM", "result": -12, "unit": "%"}, {"measurement": "growth inhibition", "setting": "[2]; at 3.7 µM", "result": -26, "unit": "%"}, {"measurement": "growth inhibition", "setting": "[2]; at 11.0 µM", "result": -12, "unit": "%"}, {"measurement": "growth inhibition", "setting": "[2]; at 33.0 µM", "result": 21, "unit": "%"}, {"measurement": "growth inhibition", "setting": "[2]; at 100.0 µM", "result": 44, "unit": "%"}, {"measurement": "growth inhibition", "setting": "[3]; at 1.2 µM", "result": -14, "unit": "%"}, {"measurement": "growth inhibition", "setting": "[3]; at 3.7 µM", "result": 10, "unit": "%"}, {"measurement": "growth inhibition", "setting": "[3]; at 11.0 µM", "result": -1, "unit": "%"}, {"measurement": "growth inhibition", "setting": "[3]; at 33.0 µM", "result": 38, "unit": "%"}, {"measurement": "growth inhibition", "setting": "[3]; at 100.0 µM", "result": 62, "unit": "%"}, {"measurement": "growth inhibition", "setting": "[4]; at 1.2 µM", "result": 15, "unit": "%"}, {"measurement": "growth inhibition", "setting": "[4]; at 3.7 µM", "result": 27, "unit": "%"}, {"measurement": "growth inhibition", "setting": "[4]; at 11.0 µM", "result": 33, "unit": "%"}, {"measurement": "growth inhibition", "setting": "[4]; at 33.0 µM", "result": "73% (active)"}, {"measurement": "growth inhibition", "setting": "[4]; at 100.0 µM", "result": "78% (active)"}, {"measurement": "growth inhibition", "setting": "[5]; at 1.2 µM", "result": 7, "unit": "%"}, {"measurement": "growth inhibition", "setting": "[5]; at 3.7 µM", "result": -23, "unit": "%"}, {"measurement": "growth inhibition", "setting": "[5]; [14]", "result": 42, "unit": "%"}, {"measurement": "growth inhibition", "setting": "[5]; at 11.0 µM", "result": -10, "unit": "%"}, {"measurement": "growth inhibition", "setting": "[5]; at 33.0 µM", "result": 40, "unit": "%"}, {"measurement": "growth inhibition", "setting": "[5]; [15]", "result": "98% (active)"}, {"measurement": "growth inhibition", "setting": "[5]; at 50.0 µM", "result": 47.1, "unit": "%"}, {"measurement": "growth inhibition", "setting": "[5]; at 100.0 µM", "result": "76% (active)"}, {"measurement": "growth inhibition", "setting": "[6]; at 1.2 µM", "result": -43, "unit": "%"}, {"measurement": "growth inhibition", "setting": "[6]; at 3.7 µM", "result": -36, "unit": "%"}, {"measurement": "growth inhibition", "setting": "[6]; at 11.0 µM", "result": -16, "unit": "%"}, {"measurement": "growth inhibition", "setting": "[6]; at 33.0 µM", "result": 55, "unit": "%"}, {"measurement": "growth inhibition", "setting": "[6]; at 100.0 µM", "result": "80% (active)"}, {"measurement": "growth inhibition", "setting": "[7]; [14]", "result": -18, "unit": "%"}, {"measurement": "growth inhibition", "setting": "[7]; [15]", "result": 61, "unit": "%"}, {"measurement": "growth inhibition", "setting": "[7]; at 50.0 µM", "result": "71.4% (active)"}, {"measurement": "growth inhibition", "setting": "[8]; at 1.2 µM", "result": 0, "unit": "%"}, {"measurement": "growth inhibition", "setting": "[8]; at 3.7 µM", "result": -8, "unit": "%"}, {"measurement": "growth inhibition", "setting": "[8]; at 11.0 µM", "result": 3, "unit": "%"}, {"measurement": "growth inhibition", "setting": "[8]; at 33.0 µM", "result": 6, "unit": "%"}, {"measurement": "growth inhibition", "setting": "[8]; at 100.0 µM", "result": 5, "unit": "%"}, {"measurement": "growth inhibition", "setting": "[9]; [14]", "result": 33, "unit": "%"}, {"measurement": "growth inhibition", "setting": "[9]; [15]", "result": 68, "unit": "%"}, {"measurement": "growth inhibition", "setting": "[9]; at 50.0 µM", "result": 37.9, "unit": "%"}, {"measurement": "growth inhibition", "setting": "[10]; at 1.2 µM", "result": 15, "unit": "%"}, {"measurement": "growth inhibition", "setting": "[10]; at 3.7 µM", "result": 6, "unit": "%"}, {"measurement": "growth inhibition", "setting": "[10]; [14]", "result": 40, "unit": "%"}, {"measurement": "growth inhibition", "setting": "[10]; at 11.0 µM", "result": 52, "unit": "%"}, {"measurement": "growth inhibition", "setting": "[10]; at 33.0 µM", "result": "74% (active)"}, {"measurement": "growth inhibition", "setting": "[10]; [15]", "result": "82% (active)"}, {"measurement": "growth inhibition", "setting": "[10]; at 50.0 µM", "result": "71.2% (active)"}, {"measurement": "growth inhibition", "setting": "[10]; at 100.0 µM", "result": "76% (active)"}, {"measurement": "growth inhibition", "setting": "[11]; at 1.2 µM", "result": -46, "unit": "%"}, {"measurement": "growth inhibition", "setting": "[11]; at 3.7 µM", "result": -43, "unit": "%"}, {"measurement": "growth inhibition", "setting": "[11]; at 11.0 µM", "result": -35, "unit": "%"}, {"measurement": "growth inhibition", "setting": "[11]; at 33.0 µM", "result": 21, "unit": "%"}, {"measurement": "growth inhibition", "setting": "[11]; at 100.0 µM", "result": 43, "unit": "%"}, {"measurement": "growth inhibition", "setting": "[12]; at 1.2 µM", "result": -4, "unit": "%"}, {"measurement": "growth inhibition", "setting": "[12]; at 3.7 µM", "result": -13, "unit": "%"}, {"measurement": "growth inhibition", "setting": "[12]; at 11.0 µM", "result": 15, "unit": "%"}, {"measurement": "growth inhibition", "setting": "[12]; at 33.0 µM", "result": 47, "unit": "%"}, {"measurement": "growth inhibition", "setting": "[12]; at 100.0 µM", "result": 60, "unit": "%"}, {"measurement": "growth inhibition", "setting": "[13]; [14]", "result": 37, "unit": "%"}, {"measurement": "growth inhibition", "setting": "[13]; [15]", "result": "82% (active)"}, {"measurement": "growth inhibition", "setting": "[13]; at 50.0 µM", "result": 56.9, "unit": "%"}]}]}
